Our source for the inhibition values is PubChem BioAssay AID651690 (Sanford-Burnham Center for Chemical Genomics, 2012).

For orientation: inhibition means the change of the read-out against control, counted positive when it falls.

SMILES strings stand for the structures. This is one part of the list. Unmarked numbers belong to inactive results. Active and inactive are the calls of the source. Cut-off read from the data, not from the text of the source: active = inhibition mostly above about 32% (no sharp cut-off); inactive = mostly below about 29%.

The assay deals with Sentrin-specific protease 1 (Homo sapiens) (UniProt Q9P0U3). The assay is described as follows: human SENP1 catalytic domain inhibitors, confirmation, biochemical, kinetic FRET, single concentration (AID 651690).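 Note: 0% = DMSO with enzyme and 100% = no enzyme substrate only.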 The settings on record: recombinant SENP1, CyPet-SUMO1-YPet FRET kinetic cleavage; at 10 µM; active compounds read high.
Sequence of Sentrin-specific protease 1 (Homo sapiens) (Q9P0U3 419-644 limits assumed): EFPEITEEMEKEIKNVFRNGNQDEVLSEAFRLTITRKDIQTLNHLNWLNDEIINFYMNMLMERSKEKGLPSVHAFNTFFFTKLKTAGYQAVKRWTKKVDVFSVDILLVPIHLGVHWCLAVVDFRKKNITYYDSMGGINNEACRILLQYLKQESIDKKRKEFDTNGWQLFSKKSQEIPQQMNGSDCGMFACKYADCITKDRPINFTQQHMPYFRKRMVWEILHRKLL
In the case of `COc1cc(/C=C2\CCCc3c2nc2ccccc2c3C(=O)O)cc(Cl)c1O`, the inhibition was 63.6% (active).

On to `CCN(CC)S(=O)(=O)c1cc([N+](=O)[O-])ccc1N=Nc1c(O)n(C)c2ccccc12`, for which the inhibition was -1.62%.

As to `O=C1C=C(c2cccc(Cl)c2O)C[C@@H](c2ccc(F)cc2)C1`, the inhibition is 74.6% (active).

As to `CC(=O)c1cccc(-c2cnc3c(NC=O)cc(-c4ccc(N(C)C)cc4)cn23)c1`, the inhibition was 48.5% (active).

`CCOC(=O)C1CCN(c2ncnc3c2c(-c2ccccc2)cn3-c2ccc(C)cc2)CC1`: the inhibition is 10.2%.

For `Cc1cc(C(=O)N/N=C/c2ccc(N3CCOCC3)cc2)c(C)o1`, the inhibition was 17.6%.

On to `COc1ccc(OC)c(C2C3=C(N=c4s/c(=C\c5cccc(O)c5)c(=O)n42)c2ccccc2CC3)c1` (stereo unspecified), for which the inhibition was 19.3%.

Consider `Cc1ccc2c(c1)nnc1nnc(SCC(=O)O)n12`, for which the inhibition is 46.3% (active).

In the case of `Cc1cccc(C)c1Nc1c(-c2ccccc2O)nc2ncccn12`, the inhibition is 8.55%.

On to `c1coc(-c2nc3nc4ccccc4n3nc2-c2ccco2)c1`, for which the inhibition was 13.5%.

Take `Fc1cccc(Cc2c(-c3cccc(Cl)c3)nc3ccc(Br)cn23)c1`: the inhibition is 3.67%.

With `CCCCCn1nnnc1-c1nc2cc3ccccc3cc2[nH]c1=O`, the inhibition is 56.7% (active).

On to `O=C(NC(=O)c1ccccc1)Nc1ccccc1O`, for which the inhibition is -0.175%.

As to `N/C(=N\OC(=O)N1c2ccccc2Sc2ccccc21)c1ccc(Br)cc1`, the inhibition was 0.1%.

With `O=[N+]([O-])c1ccc(N=NNc2ccc([N+](=O)[O-])cc2)cc1`, the inhibition is 11.6%.

`O=C1/C(=C/c2coc3ccc(O)cc3c2=O)SC(=S)N1c1ccccc1`: the inhibition was -0.025%.

Take `O=C(CCN1C(=O)/C(=C/c2cccs2)SC1=S)NNC(=O)c1cccc(O)c1`: the inhibition was 44.5% (active).

Regarding `O=C1CC[C@@H]2CC3(C[C@@H]4CCN1[C@H]24)Nc1cc([N+](=O)[O-])ccc1NC3=NC1CCCCC1` (stereo partly specified), the inhibition was 2.83%.

As for `Cc1ccc(C(=O)N/N=C\c2cc(Br)c(Br)o2)cn1`, the inhibition was 14.5%.

Take `COc1ccc(N2C(=O)C3C(C2=O)C(C(=O)c2ccccc2)N2CCCC32)cc1` (stereo unspecified): the inhibition is 23.7%.

With `Cn1c(-c2sc3cc(C(F)(F)F)cnc3c2-c2ccccc2)n[nH]c1=S`, the inhibition is 11.8%.
